Data: PubChem BioAssay (NCI)
About 83,000 compounds went through this panel and 20% of them were active in at least one assay; those are over-represented in the sample as a whole.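 Cell lines were cultured in 96-well plates, exposed to a single compound concentration, and assessed for percent growth 48 hours later.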 Values without a mark were called inactive. Active and inactive are the calls of the source. The calls were made as follows: active = growth percent below 10; inactive = the rest.

Tests used:
Experiment in all cases: NCI-60 one-dose screen, 48 h (100 = growth as untreated, 0 = no growth, -100 = all killed)
Conditions in all cases: 10 µM unless noted
HCT-15 colon = tested on: HCT-15 colon
HT29 colon = tested on: HT29 colon
SNB-75 CNS = tested on: SNB-75 CNS
SNB-19 CNS = tested on: SNB-19 CNS
U251 CNS = tested on: U251 CNS
PC-3 prostate = tested on: PC-3 prostate
SK-MEL-5 melanoma = tested on: SK-MEL-5 melanoma
UACC-62 melanoma = tested on: UACC-62 melanoma
LOX IMVI melanoma = tested on: LOX IMVI melanoma
SK-MEL-28 melanoma = tested on: SK-MEL-28 melanoma
SK-MEL-2 melanoma = tested on: SK-MEL-2 melanoma
EKVX NSCLC = tested on: EKVX NSCLC
SN12C renal = tested on: SN12C renal
UO-31 renal = tested on: UO-31 renal
TK-10 renal = tested on: TK-10 renal
ACHN renal = tested on: ACHN renal
CAKI-1 renal = tested on: CAKI-1 renal
A498 renal = tested on: A498 renal
CCRF-CEM leukemia = tested on: CCRF-CEM leukemia
MOLT-4 leukemia = tested on: MOLT-4 leukemia

Structure (SMILES) | growth (HCT-15 colon) | growth (HT29 colon) | growth (SNB-75 CNS) | growth (SNB-19 CNS) | growth (U251 CNS) | growth (PC-3 prostate) | growth (SK-MEL-5 melanoma) | growth (UACC-62 melanoma) | growth (LOX IMVI melanoma) | growth (SK-MEL-28 melanoma) | growth (SK-MEL-2 melanoma) | growth (EKVX NSCLC) | growth (SN12C renal) | growth (UO-31 renal) | growth (TK-10 renal) | growth (ACHN renal) | growth (CAKI-1 renal) | growth (A498 renal) | growth (CCRF-CEM leukemia) | growth (MOLT-4 leukemia)
CC1(C(=O)O)CCC(N)(C(=O)O)C1(C)C (configuration not stated) | 106% | 103% | 90% | 105% | 105% | 88.8% | 107% | 107% | 109% | 109% | 110% | 112% | 107% | 86.5% | 101% | 116% | 114% | 87.7% | 89.7% | 100%
COc1ccc(C2NC(=O)C(C#N)c3c2sc2c(F)cccc32)cc1 (configuration not stated) | 33.6% | 50.5% | 13.6% | 42.7% | 47.3% | 52.4% | 60.6% | 36.4% | 45.6% | 52.6% | 60% | 62.8% | 61.5% | 36.8% | 113% | 43.6% | 40% | 32.2% | 44% | 49.1%
COc1cc(-c2nc(SCCC(C)C)nc(Nc3ccccc3)c2C#N)cc(OC)c1OC | 96.8% | 82.3% | 66.8% | 99.4% | 85% | 83.8% | 97.3% | 71.8% | 99.4% | 103% | 103% | 100% | 89.5% | 68.4% | 110% | 94% | 72.4% | 69.9% | 88.6% | 84.3%
CC[C@@H]1NC(=O)[C@@H]2CCCCN2C(=O)[C@@H]2CCCN2C(=O)[C@@H](NC(=O)[C@H](Cc2cc(F)cc(F)c2)NC(=O)Nc2ccc(C3CC3)cc2F)[C@H](C)OC(=O)[C@@H]2C[C@@H](C)CN2C1=O | 4.6% (active) | 4.98% (active) | 10.4% | 15.7% | 24.5% | 12.5% | -45% (active) | 7.28% (active) | 16.4% | 13.5% | 9.64% (active) | 20.4% | 12% | 11.2% | 34% | 12.1% | 9.54% (active) | -5.62% (active) | 40.5% | 17%
C[C@@H]1C[C@H]2C(=O)O[C@@H](C)[C@H](NC(=O)[C@H](Cc3cc(F)cc(F)c3)NC(=O)Nc3ccc(Cl)cc3F)C(=O)N3C[C@H](O)C[C@H]3C(=O)N3CCN(C)C[C@H]3C(=O)N[C@@H](C)C(=O)N2C1 | 107% | 32.5% | 22.8% | 20.3% | 21.1% | 18.1% | 64.6% | 31.1% | 43.4% | 41.3% | 29.6% | 69.8% | 22.9% | 83% | 91.7% | 104% | 72.7% | 33.1% | 53.7% | 41.7%
Cc1ccc(-c2cc(-c3ccc(C)cc3)nc(N3CCN(CCNc4ccnc5cc(Cl)ccc45)CC3)n2)cc1 | 42.1% | 11.9% | -21.1% (active) | 38.7% | 35.7% | 44.6% | 38.5% | 12.2% | 6.97% (active) | 14.6% | 65.4% | 74% | 34.7% | -27.8% (active) | 0.923% (active) | 72.9% | 32.7% | 47.1% | 8.72% (active) | 38.9%
Cc1ccc(S(=O)(=O)Oc2ccc(Br)cc2Br)cc1 | 48.5% | 34.5% | 64.8% | 75.7% | 48.5% | 79.4% | 77.9% | 63.8% | 52.3% | 92.8% | 75.4% | 83.3% | 95.2% | 88.9% | 94.9% | – | 65% | 74.3% | 47.7% | –
O=C1CN(Cc2ccc(C(=O)NO)cc2)C(=O)[C@@H](Cc2ccccc2)N1 | 104% | 113% | 85.9% | 98.5% | 92.4% | 97.9% | 107% | 99.2% | 111% | 105% | 112% | 98.9% | 102% | 92.9% | 106% | 103% | 94.1% | 94.7% | 105% | 101%
Nc1nc(N)c2c(n1)NC(c1ccc(F)cc1)C1CCc3ccccc3C1=N2 (configuration not stated) | 49.6% | 27.9% | 63.1% | 70.7% | 41.8% | 45% | 1.07% (active) | 47.5% | 52.8% | 93.4% | 97.7% | 45.3% | 63.1% | 59.7% | 36.3% | 49.7% | 44.8% | 58.1% | 35.9% | 19.9%
C#CCNC(=O)CC[C@]1(C)[C@H]2CC[C@@H]3[C@@H]([C@@](C)(O)CCC=C(C)C)CC[C@@]3(C)[C@]2(C)CC[C@H]1C(=C)C | 67.3% [100 µM] | -30.8% [100 µM] (active) | -19% [100 µM] (active) | 60.9% [100 µM] | -71.4% [100 µM] (active) | 20.5% [100 µM] | 9.4% [100 µM] (active) | 34% [100 µM] | -67.7% [100 µM] (active) | 54.1% [100 µM] | 49.1% [100 µM] | 71.7% [100 µM] | 43.9% [100 µM] | -95.8% [100 µM] (active) | 70.5% [100 µM] | 7.69% [100 µM] (active) | 1.83% [100 µM] (active) | 67.1% [100 µM] | -34.4% [100 µM] (active) | -29% [100 µM] (active)
O=C(N/N=C1\c2ccccc2-c2cccc(C(=O)O)c21)c1ccc(O)cc1 | 107% | 98.3% | 74% | 96.3% | 101% | 92.1% | 99.1% | 93.8% | 98.9% | 102% | 102% | 97.2% | 91.1% | 80.4% | 98.1% | 99.5% | 86.9% | 73.1% | 89.9% | 99.8%
C#CC(OC(=O)N(C)C)(c1ccccc1)c1ccc(F)cc1 (configuration not stated) | 94.8% | 116% | 93% | 120% | 94.8% | 102% | 112% | 86.2% | 78.3% | 96.5% | 102% | 116% | 96.7% | 89.3% | 125% | 101% | 91.8% | 105% | 116% | 98%
C=C(C)[C@@H]1CC[C@]2(C(=O)N3CCN(C)CC3)CC[C@]3(C)[C@H](CC[C@@H]4[C@@]5(C)C/C(=C/c6ccncc6)[C@H](O)C(C)(C)[C@@H]5CC[C@]43C)[C@@H]12 | -28.6% [100 µM] (active) | -65.8% [100 µM] (active) | 4.76% [100 µM] (active) | 14.4% [100 µM] | -70.5% [100 µM] (active) | -20.2% [100 µM] (active) | -82.4% [100 µM] (active) | -56% [100 µM] (active) | -77.3% [100 µM] (active) | -54.3% [100 µM] (active) | -60.1% [100 µM] (active) | -1.55% [100 µM] (active) | -44.2% [100 µM] (active) | -61.4% [100 µM] (active) | 22% [100 µM] | – | 12.1% [100 µM] | -28.9% [100 µM] (active) | -5.24% [100 µM] (active) | -24.4% [100 µM] (active)
O=[N+]([O-])c1cc([N+](=O)[O-])c(NN=C(c2ccc(O)cc2)c2ccc(O)cc2)cc1Cl | -85.8% (active) | -82.6% (active) | -15.6% (active) | 89.4% | -99.9% (active) | -80.8% (active) | 59.5% | 18.4% | -94% (active) | -90.3% (active) | -94% (active) | 38.8% | -78.6% (active) | -98.4% (active) | -57% (active) | -62.7% (active) | 42.3% | 73.4% | 82.1% | 53.4%
